Measured values reported in the supplement of paper PMC10849652.
About 7,900 targets were measured; listed, in parts, are those with a hit and a random draw of the rest. About 0.6% of all pairs of compound and target were hits. Unmarked numbers belong to inactive results.

compound: C1=CC=C(C=C1)C2=NC(=C(N2)C3=CC=NC=C3)C4=CC(=C(C=C4)Cl)O; test: log2 fold change, soluble protein after heating vs DMSO (PISA); higher = thermal stabilisation; K562 cells, 10 uM, 30 min; active = over 0.2 and 3.5 SD of the protein, either way, in both replicates (recomputed)
Method in brief: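 Quantification of soluble protein used TMTpro 16plex LC-MS/MS, with channel sums equalised. Samples were the supernatant after 21,000xg for 90 min of pooled aliquots from K562 cells (2×10^6 cells/mL) treated with 10 μM compound for 30 min, heated for 3 min over 48°C-58°C, and extracted in PBS with 0.5% NP-40 at 4°C. Values, from duplicates, describe thermal stability against control samples on a log2 fold-change scale.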

UniProt Q8TAG9, sequence (Q8TAG9 whole entry, looked up): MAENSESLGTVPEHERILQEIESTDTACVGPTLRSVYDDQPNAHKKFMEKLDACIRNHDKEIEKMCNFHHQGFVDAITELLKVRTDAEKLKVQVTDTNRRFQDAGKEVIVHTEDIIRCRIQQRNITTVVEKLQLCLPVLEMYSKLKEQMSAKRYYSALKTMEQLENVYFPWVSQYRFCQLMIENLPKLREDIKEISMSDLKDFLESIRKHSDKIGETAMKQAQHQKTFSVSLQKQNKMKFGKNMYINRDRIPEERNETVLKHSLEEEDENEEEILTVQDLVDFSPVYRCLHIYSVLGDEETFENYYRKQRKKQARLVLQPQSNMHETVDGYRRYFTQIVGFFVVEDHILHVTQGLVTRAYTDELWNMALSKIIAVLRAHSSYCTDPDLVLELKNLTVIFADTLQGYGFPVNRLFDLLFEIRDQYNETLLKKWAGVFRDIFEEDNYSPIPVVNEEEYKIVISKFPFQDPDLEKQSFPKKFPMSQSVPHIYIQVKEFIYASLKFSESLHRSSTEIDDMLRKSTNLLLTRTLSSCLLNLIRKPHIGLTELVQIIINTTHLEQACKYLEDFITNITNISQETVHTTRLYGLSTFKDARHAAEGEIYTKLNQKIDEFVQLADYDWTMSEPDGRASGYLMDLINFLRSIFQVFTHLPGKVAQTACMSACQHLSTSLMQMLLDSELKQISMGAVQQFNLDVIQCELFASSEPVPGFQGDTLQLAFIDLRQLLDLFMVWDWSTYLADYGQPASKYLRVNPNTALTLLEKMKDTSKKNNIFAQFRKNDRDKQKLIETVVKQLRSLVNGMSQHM
UniProt Q96KC8, sequence (Q96KC8 whole entry, looked up): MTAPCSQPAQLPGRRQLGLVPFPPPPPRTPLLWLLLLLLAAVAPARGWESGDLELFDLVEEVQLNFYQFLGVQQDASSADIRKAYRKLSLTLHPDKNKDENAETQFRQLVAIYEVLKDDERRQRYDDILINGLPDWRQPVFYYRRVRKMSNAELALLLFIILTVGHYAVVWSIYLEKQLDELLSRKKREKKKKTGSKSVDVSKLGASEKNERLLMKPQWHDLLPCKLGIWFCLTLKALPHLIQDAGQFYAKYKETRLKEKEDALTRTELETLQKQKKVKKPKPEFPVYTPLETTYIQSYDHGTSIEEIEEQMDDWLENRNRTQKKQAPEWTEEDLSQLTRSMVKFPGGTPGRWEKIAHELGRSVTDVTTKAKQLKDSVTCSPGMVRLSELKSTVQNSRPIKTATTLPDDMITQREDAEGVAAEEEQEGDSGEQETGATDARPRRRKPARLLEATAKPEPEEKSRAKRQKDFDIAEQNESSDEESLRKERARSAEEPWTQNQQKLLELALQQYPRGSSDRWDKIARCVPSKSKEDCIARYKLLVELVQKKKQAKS
UniProt Q8IYI6, sequence (Q8IYI6 whole entry, looked up): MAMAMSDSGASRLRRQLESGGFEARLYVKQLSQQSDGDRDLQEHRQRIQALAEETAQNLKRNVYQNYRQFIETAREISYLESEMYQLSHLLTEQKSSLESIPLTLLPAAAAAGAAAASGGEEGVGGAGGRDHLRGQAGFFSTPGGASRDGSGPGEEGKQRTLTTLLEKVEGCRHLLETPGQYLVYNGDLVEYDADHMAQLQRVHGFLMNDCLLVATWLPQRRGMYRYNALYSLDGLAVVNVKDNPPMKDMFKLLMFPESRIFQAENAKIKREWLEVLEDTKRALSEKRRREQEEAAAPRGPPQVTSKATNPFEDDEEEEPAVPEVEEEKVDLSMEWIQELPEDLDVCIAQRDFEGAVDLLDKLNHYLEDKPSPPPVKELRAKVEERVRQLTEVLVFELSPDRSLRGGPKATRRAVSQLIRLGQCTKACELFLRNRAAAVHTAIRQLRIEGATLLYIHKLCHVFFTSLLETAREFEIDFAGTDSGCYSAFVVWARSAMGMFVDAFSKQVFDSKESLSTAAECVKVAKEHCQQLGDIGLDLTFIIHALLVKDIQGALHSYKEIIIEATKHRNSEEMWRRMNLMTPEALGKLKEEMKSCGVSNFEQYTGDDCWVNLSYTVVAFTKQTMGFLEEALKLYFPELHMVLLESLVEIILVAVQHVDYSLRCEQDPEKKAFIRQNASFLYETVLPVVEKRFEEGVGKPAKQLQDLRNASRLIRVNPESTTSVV
UniProt Q7Z2Z2, sequence (Q7Z2Z2 whole entry, looked up): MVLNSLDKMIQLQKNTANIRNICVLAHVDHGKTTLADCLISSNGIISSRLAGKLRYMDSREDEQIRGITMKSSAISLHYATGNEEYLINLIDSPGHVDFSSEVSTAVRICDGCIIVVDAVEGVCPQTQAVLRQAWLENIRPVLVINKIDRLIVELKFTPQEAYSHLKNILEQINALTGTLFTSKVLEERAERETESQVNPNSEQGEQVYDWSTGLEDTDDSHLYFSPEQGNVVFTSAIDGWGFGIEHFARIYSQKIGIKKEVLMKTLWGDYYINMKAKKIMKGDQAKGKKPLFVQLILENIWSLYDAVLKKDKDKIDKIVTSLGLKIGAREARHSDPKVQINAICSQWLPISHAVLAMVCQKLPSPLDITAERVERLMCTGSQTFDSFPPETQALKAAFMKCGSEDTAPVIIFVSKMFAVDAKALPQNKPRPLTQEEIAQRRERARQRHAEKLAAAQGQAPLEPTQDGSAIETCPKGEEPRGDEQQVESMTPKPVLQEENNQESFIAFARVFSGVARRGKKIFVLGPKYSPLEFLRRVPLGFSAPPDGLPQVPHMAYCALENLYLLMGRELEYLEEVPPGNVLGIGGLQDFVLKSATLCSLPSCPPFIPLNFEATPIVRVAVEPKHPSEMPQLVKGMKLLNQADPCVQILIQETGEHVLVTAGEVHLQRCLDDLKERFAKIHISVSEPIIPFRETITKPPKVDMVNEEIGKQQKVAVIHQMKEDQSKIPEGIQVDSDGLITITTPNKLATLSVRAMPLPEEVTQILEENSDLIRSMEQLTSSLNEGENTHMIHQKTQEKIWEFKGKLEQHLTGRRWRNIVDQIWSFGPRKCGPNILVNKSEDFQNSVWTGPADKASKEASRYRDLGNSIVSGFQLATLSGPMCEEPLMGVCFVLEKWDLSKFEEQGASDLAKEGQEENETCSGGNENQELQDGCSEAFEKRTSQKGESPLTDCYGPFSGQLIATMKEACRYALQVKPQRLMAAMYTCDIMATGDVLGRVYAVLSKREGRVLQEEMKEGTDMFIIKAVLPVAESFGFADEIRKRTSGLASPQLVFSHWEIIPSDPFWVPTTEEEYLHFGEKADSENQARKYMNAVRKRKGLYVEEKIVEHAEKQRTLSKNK
UniProt Q9BV94, sequence (Q9BV94 whole entry, looked up): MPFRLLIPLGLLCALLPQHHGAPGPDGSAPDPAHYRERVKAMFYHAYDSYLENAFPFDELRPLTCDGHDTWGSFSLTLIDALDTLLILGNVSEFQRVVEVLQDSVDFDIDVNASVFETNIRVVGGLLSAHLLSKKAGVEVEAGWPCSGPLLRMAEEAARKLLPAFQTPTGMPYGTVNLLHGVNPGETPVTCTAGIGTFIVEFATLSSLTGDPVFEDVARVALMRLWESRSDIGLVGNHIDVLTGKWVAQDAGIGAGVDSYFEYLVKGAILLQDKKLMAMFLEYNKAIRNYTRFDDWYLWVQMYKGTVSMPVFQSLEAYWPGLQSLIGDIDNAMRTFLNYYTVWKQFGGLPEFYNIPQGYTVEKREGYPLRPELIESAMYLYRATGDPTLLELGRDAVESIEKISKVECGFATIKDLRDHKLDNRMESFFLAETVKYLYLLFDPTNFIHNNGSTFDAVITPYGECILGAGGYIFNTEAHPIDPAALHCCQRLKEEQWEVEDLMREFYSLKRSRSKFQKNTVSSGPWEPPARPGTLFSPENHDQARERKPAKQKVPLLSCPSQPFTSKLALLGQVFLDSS
UniProt O60231, sequence (O60231 whole entry, looked up): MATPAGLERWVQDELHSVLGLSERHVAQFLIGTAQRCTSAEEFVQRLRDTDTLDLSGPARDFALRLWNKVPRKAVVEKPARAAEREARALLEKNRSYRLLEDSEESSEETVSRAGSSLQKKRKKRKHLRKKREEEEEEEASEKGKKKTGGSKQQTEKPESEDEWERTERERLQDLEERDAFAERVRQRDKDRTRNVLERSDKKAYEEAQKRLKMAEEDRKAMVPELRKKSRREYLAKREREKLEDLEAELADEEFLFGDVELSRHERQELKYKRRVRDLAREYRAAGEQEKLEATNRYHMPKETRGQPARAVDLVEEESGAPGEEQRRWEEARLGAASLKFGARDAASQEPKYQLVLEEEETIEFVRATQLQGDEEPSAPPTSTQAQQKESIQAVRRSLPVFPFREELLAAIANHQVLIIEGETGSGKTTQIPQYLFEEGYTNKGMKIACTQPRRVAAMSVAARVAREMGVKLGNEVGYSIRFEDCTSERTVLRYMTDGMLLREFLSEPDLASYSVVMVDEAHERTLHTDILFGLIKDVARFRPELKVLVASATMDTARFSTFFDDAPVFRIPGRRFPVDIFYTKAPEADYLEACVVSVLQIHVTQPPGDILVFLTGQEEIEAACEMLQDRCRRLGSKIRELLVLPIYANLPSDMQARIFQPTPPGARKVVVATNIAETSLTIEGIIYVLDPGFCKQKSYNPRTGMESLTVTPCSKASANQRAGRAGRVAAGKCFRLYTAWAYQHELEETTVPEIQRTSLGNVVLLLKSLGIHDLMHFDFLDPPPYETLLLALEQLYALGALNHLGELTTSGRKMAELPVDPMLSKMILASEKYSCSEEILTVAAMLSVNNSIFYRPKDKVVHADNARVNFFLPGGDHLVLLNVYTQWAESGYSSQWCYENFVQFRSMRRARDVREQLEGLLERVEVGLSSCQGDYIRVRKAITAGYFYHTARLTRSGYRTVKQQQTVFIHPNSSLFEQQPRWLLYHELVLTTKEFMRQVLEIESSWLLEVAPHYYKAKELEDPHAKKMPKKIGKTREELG
UniProt P06730, sequence (P06730 whole entry, looked up): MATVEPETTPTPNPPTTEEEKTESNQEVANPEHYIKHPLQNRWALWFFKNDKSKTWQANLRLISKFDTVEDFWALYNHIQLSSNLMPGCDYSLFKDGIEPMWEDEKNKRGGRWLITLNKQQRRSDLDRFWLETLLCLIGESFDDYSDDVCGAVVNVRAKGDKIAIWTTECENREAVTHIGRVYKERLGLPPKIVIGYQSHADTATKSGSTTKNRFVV

Target	log2 fold change
CTU1 (UniProt Q7Z7A3)	0.04
DNAJC1 (UniProt Q96KC8)	-0.021
EIF4E isoform 2 (UniProt P06730)	0.074
DIP2A (UniProt Q14689)	0.037
DBN1 isoform 3 (UniProt Q16643)	0.021
EXOC6 (UniProt Q8TAG9)	0.069
EXTL2 (UniProt Q9UBQ6)	-0.031
DDOST (UniProt P39656)	0.253 (active)
DDX39A (UniProt O00148)	-0.026
ERCC6 (UniProt Q03468)	-0.052
DYRK1A isoform 2 (UniProt Q13627)	-0.027
DBR1 (UniProt Q9UK59)	0.069
EEF1G isoform 2 (UniProt P26641)	0.083
DHFR (UniProt P00374)	0.055
EFL1 (UniProt Q7Z2Z2)	0.053
FAM114A2 (UniProt Q9NRY5)	-0.018
DNAAF2 (UniProt Q9NVR5)	-0.018
EXOC8 (UniProt Q8IYI6)	-0.012
DUS3L (UniProt Q96G46)	0.042
DHPS (UniProt P49366)	0.024
EDEM2 (UniProt Q9BV94)	0.012
DHX16 (UniProt O60231)	0.014
ERCC2 (UniProt P18074)	0.014
